{"source": "paper PMC13541613", "about": "“GHT-SELEX demonstrates unexpectedly high intrinsic sequence specificity and complex DNA binding of many human transcription factors”", "data": [{"biological_target": "ZNF721 full-length (Homo sapiens, UniProt Q8TF20-2 1-923)", "sequence (Q8TF20 other isoform, or with tags, fused parts or gaps)": "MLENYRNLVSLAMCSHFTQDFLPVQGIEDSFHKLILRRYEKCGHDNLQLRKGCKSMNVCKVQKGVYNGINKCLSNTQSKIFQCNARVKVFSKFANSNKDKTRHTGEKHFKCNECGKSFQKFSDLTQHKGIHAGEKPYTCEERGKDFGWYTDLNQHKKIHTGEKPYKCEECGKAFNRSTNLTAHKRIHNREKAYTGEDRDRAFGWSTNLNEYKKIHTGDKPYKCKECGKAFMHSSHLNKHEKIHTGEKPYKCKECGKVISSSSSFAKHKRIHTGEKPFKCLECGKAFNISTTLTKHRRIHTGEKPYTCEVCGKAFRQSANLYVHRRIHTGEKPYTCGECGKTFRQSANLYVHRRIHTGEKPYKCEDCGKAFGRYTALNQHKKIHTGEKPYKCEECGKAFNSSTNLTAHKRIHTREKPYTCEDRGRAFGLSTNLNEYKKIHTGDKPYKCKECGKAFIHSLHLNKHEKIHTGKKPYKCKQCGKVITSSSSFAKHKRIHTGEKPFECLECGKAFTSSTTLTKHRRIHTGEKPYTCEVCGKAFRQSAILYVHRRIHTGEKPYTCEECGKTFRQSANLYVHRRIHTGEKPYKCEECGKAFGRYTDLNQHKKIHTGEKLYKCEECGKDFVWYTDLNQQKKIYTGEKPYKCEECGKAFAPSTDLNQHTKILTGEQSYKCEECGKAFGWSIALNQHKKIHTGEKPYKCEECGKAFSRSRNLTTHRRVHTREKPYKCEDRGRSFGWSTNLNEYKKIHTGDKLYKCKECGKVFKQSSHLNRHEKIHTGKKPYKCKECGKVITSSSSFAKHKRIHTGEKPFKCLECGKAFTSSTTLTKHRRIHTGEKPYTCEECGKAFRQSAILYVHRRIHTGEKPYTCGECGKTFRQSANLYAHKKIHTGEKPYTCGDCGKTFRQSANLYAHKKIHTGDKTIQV", "assay": "HT-SELEX; 20 mM HEPES pH 7, 140 mM KCl, 5 mM NaCl, 1 mM K2HPO4, 2 mM MgSO4, 100 uM EGTA, ZnSO4, 0.1% Tween20; room temperature, 1 h; high values mean tight binding", "settings": "protein: ivt; tags: eGFP (N-terminal); dsDNA, one strand shown", "in_short": "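Bead-immobilised tagged transcription factor (full-length or DNA-binding-domain fragment), made in HEK293 lysate or cell-free extract, was incubated with a randomized 40-base DNA library. Binding was for 1 h at room temperature in HEPES/KCl low-stringency buffer with Tween20. After washing and heat elution, bound DNA was PCR-amplified over successive cycles and Illumina-sequenced (~3 million 60 bp reads per sample). Binding signal is a relative k-mer count in selected reads; higher means tighter binding.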", "units": {"binding signal": "relative 10-mer count"}, "values": [{"sequence": "CAAAAAAAAA", "binding signal": 0.226}, {"sequence": "GCCCACCACC", "binding signal": 0.17}, {"sequence": "CCCCCCCCAC", "binding signal": 0.257}, {"sequence": "CGACCCCCCC", "binding signal": 0.113}, {"sequence": "CGTCCCACCC", "binding signal": 0.127}, {"sequence": "ACACCCCACC", "binding signal": 0.13}, {"sequence": "CCCACCACCA", "binding signal": 0.199}, {"sequence": "AAAGCAGCGT", "binding signal": 0.371}, {"sequence": "CAGCCCACCC", "binding signal": 0.151}, {"sequence": "ACCCCCACCG", "binding signal": 0.102}, {"sequence": "CCCCCAACCA", "binding signal": 0.118}, {"sequence": "AGCATCTCCA", "binding signal": 0.132}, {"sequence": "CACCCAACCC", "binding signal": 0.123}, {"sequence": "AGGGGGTGGG", "binding signal": 0.201}, {"sequence": "CCCCCGCTCC", "binding signal": 0.103}, {"sequence": "CAACAAAGCA", "binding signal": 0.126}, {"sequence": "GCCCCGCCCC", "binding signal": 0.124}, {"sequence": "AGGGGGGAGG", "binding signal": 0.149}, {"sequence": "CCACCGCCAC", "binding signal": 0.12}, {"sequence": "CCCACCACCG", "binding signal": 0.12}, {"sequence": "CGCCCCCGCC", "binding signal": 0.132}, {"sequence": "CCCCAACCAC", "binding signal": 0.156}, {"sequence": "CCCCCCCGAC", "binding signal": 0.115}, {"sequence": "CCACCACGCC", "binding signal": 0.105}, {"sequence": "CCCCCCTCCC", "binding signal": 0.304}, {"sequence": "AGGGGAGGGG", "binding signal": 0.13}, {"sequence": "AGGGTGGTGG", "binding signal": 0.142}, {"sequence": "CACCCTCCCC", "binding signal": 0.212}, {"sequence": "CCCCACCACG", "binding signal": 0.11}, {"sequence": "CCTCGCCCCC", "binding signal": 0.123}, {"sequence": "CTCCCACCAC", "binding signal": 0.11}, {"sequence": "CCACCCACAC", "binding signal": 0.152}, {"sequence": "CCACCCCTAC", "binding signal": 0.112}, {"sequence": "CCTCCCCCCG", "binding signal": 0.143}, {"sequence": "GGGGGTGGGA", "binding signal": 0.205}, {"sequence": "GCAAAAAAAA", "binding signal": 0.118}, {"sequence": "CCCCTCCCCC", "binding signal": 0.337}, {"sequence": "CGCCCCACCA", "binding signal": 0.117}, {"sequence": "CCCCGCCCAC", "binding signal": 0.202}, {"sequence": "CCCACCTACC", "binding signal": 0.111}]}]}
